About 83,000 compounds went through this panel and 20% of them were active in at least one assay; those are over-represented in the sample as a whole.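 Note: values are percent growth. 100 is the growth of untreated cells, values between 100 and 0 indicate rising inhibition; between -100 and 0 indicates cell death.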 Unmarked numbers belong to inactive results. Calls of active or inactive are those of the source. The calls were made as follows: active = growth percent below 10; inactive = the rest.

Drawing on PubChem BioAssay (NCI), this text covers growth for nine compounds.

What all share (test): NCI-60 one-dose screen, 48 h (100 = growth as untreated, 0 = no growth, -100 = all killed)
The test system of test [1] is SK-MEL-2 melanoma. As to conditions: 10 µM unless noted.
Test [2] has as its system EKVX NSCLC. Conditions: 10 µM unless noted.
In test [3] the test system is SN12C renal. Conditions: 10 µM unless noted.
For test [4], the system named is UO-31 renal. As to conditions: 10 µM unless noted.
Test [5] relates to TK-10 renal. Conditions: 10 µM unless noted.
Test [6] relates to ACHN renal. Conditions: 10 µM unless noted.
For test [7], the system named is CAKI-1 renal. Conditions: 10 µM unless noted.
The test system of test [8] is CCRF-CEM leukemia. As to conditions: 10 µM unless noted.
Test [9] relates to MOLT-4 leukemia. As to conditions: 10 µM unless noted.
For test [10], the system named is SR leukemia. As to conditions: 10 µM unless noted.
For test [11], the system named is RPMI-8226 leukemia. As to conditions: 10 µM unless noted.
Test [12] relates to OVCAR-8 ovarian. Conditions: 10 µM unless noted.
Test [13] has as its system OVCAR-5 ovarian. Conditions: 10 µM unless noted.
The test system of test [14] is OVCAR-4 ovarian. Conditions: 10 µM unless noted.
Test [15] deals with SK-OV-3 ovarian. Conditions: 10 µM unless noted.
Test [16] deals with IGROV1 ovarian. As to conditions: 10 µM unless noted.
Test [17] concerns OVCAR-3 ovarian. Conditions: 10 µM unless noted.
For test [18], the system named is HS 578T breast. As to conditions: 10 µM.
The subject of test [19] is NCI/ADR-RES ovarian. Conditions: 10 µM unless noted.
The test system of test [20] is A498 renal. Conditions: 10 µM unless noted.

As for `COc1ccc(/C=c2\c(=O)n(-c3ccccc3)c3nn4c(n23)=NNC42CCCCC2)cc1`, the growth in test [1] is 108%; in [2], 91.8%; in [3], 98.5%; in test [4], 63.2%; in test [5] it was 159%; in test [6], 90.5%. Moreover, the growth in [7] is 85.6%; in test [8] it was 101%; in test [9], 98.8%; in test [10], 115%; in [11] it was 107%; in test [12], 95.1%. Moreover, the growth in [13] was 113%; in [14], 106%; in test [15] it was 95.5%; in [16], 88.5%; in test [17] it was 95.9%; in test [18], 104%. Further, in test [19], the growth was 99.4%.

Turning to `CCCCCCCCCCCCCCCCCC1=NC(C)(C)CN1C(C)(C)CO`, the growth in test [1] is -69% (active); in [2] it was 27%; in [3], 11.6%; in [4], -52.9% (active); in test [5], -35.1% (active); in test [6], -75.6% (active). Further, the growth is -65.2% (active) in test [7]; 78.9% in test [20]; -52.9% (active) in test [8]; -35.3% (active) in test [11]; -80.4% (active) in test [12]; 37.9% in [13]. Besides, the growth in test [14] is 3.31% (active); in test [15], -40% (active); in test [16], -83.8% (active); in test [17], -1.05% (active); in [18] it was 15.3%; in [19], -7.97% (active).

In the case of `Cc1nc2n[nH]c(N)c2nc1C`, the growth in test [1] was 103%; in test [2], 106%; in test [3], 103%; in [4] it was 87%; in test [5] it was 104%; in [6] it was 104%. The growth was 106% in [7]; 120% in test [20]; 101% in test [8]; 106% in [11]; 95.1% in test [12]; 102% in [13]. Besides, the growth is 106% in test [14]; 104% in test [15]; 97.9% in [16]; 104% in [17]; 114% in test [18]; 103% in test [19].

In the case of `O=[N+]([O-])c1ccccc1CN1CCCCC1`, the growth in [1] is 100%; in test [2], 86.8%; in [3], 105%; in test [4], 89.4%; in test [5] it was 121%; in test [6], 113%. Also, the growth in [7] was 108%; in [20], 99.5%; in [8], 85.4%; in test [9] it was 115%; in test [11], 109%; in test [12] it was 108%. Also, the growth was 102% in test [13]; 114% in test [14]; 127% in test [15]; 109% in test [17]; 118% in [18]; 104% in test [19].

For `CCOC(=O)NNc1cccc(Cl)c1`, the growth in [1] was 116%; in [2] it was 90.6%; in test [3], 114%; in test [4] it was 70.6%; in [5], 120%; in test [6], 93.5%. Further, the growth in [7] was 90%; in [20] it was 85.5%; in test [8], 103%; in [10], 102%; in [11], 98.8%; in test [12], 106%. In addition, the growth in test [13] is 88.3%; in test [14] it was 106%; in test [15], 105%; in [16] it was 94.9%; in [18], 104%; in test [19], 99.3%.

For the compound `CCCCCCCCCCCCCCCCS(=O)(=O)Nc1cc(C(=O)NN)cc(C(=O)NN)c1`, the growth was 114% in test [1]; 47.1% in test [2]; 72.9% in test [3]; 65% in test [4]; 68.6% in test [5]; 77.1% in test [6]. For the same compound, the growth in [7] was 49%; in [20], 90.4%; in test [8], 34.3%; in [10] it was 56.9%; in test [11], 68%; in [12] it was 77.5%. The growth is 68.3% in [13]; 48.1% in test [14]; 69.8% in test [15]; 66.3% in [16]; 47.2% in [17]; 81.2% in test [18]. Moreover, the growth in [19] was 102%.

For the compound `CCCCCCCCCCCC1=NC(C)(C)CN1C(C)(C)CO`, the growth is 49.4% in test [1]; 64.6% in test [2]; 59.8% in [3]; 46.7% in test [4]; 70.3% in test [5]; 56.7% in test [6]. Moreover, the growth in test [7] is 63.2%; in test [20] it was 90.1%; in test [8] it was 26.6%; in [11], 1.29% (active); in test [12], 69.4%; in test [13], 73.2%. Moreover, the growth in test [14] was 64.4%; in test [15] it was 73.8%; in test [16] it was 53.2%; in test [17] it was 76.7%; in test [18] it was 81.2%; in [19], 65%.

On to `COc1cc(C)cc2oc3oc(=O)c(-c4csc(-c5cc6ccccc6oc5=O)n4)cc3c(=O)c12`, for which the growth was 124% in test [1]; 107% in test [2]; 102% in [3]; 88.6% in test [4]; 121% in test [5]; 104% in test [6]. The growth in [7] was 96.1%; in test [8], 105%; in test [9] it was 108%; in test [10], 113%; in [11], 109%; in [12] it was 103%. In addition, the growth was 109% in [13]; 106% in test [14]; 120% in [15]; 117% in [16]; 116% in test [17]; 105% in test [19].

Take `CCN(CC)Cc1cc(Nc2ccnc3cc(Cl)ccc23)cc(-c2ccc(Cl)cc2)c1O`: the growth is 80.1% in [1]; 2.25% (active) in test [2]; 23.6% in [3]; -21.4% (active) in [4]; 5.81% (active) in test [5]; 57.1% in test [6]. The growth was 54.8% in test [7]; 48.9% in [20]; 45% in [8]; -22.7% (active) in test [10]; 6% (active) in test [11]; 9.58% (active) in test [12]. The growth was 54.2% in test [13]; 48.1% in [15]; -6.07% (active) in test [16]; -44.1% (active) in test [17]; -33.5% (active) in [18]; 19.9% in test [19].
